From PubChem BioAssay (Tox21)
A number with no mark means an inactive call. Records with an inconclusive call do not appear. Entries that show only a call come without a potency. Calls of active or inactive are those of the source. Unless noted, calls follow the shape of the dose curve; as a rule, active = well fitted curve in the direction sought with a large enough effect in the repeat runs; inconclusive = weak or mixed curves; inactive = no such curve, though single readings can be large; an effect the other way counts as inactive or inconclusive.

Columns and labels:
[1] = qHTS assay to identify small molecule antagonists of the estrogen receptor alpha (ER-alpha) signaling pathway using the BG1 cell line in the presence of 0.1 nM 17-beta-estradiol - cell viability counter screen (AID 1259241); also: nearly all actives have a fitted effect of over 40% in size
Method in brief: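 The cell line endogenously expresses full-length ER-alpha and carries four EREs driving luciferase. Cells are cultured 5 days hormone-free, treated 22 hr with compounds and 0.1 nM estradiol, then viability is read by fluorescence.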

[2] = qHTS assay to identify small molecule antagonists of the androgen receptor (AR) signaling pathway using the MDA cell line in the presence of 0.5 nM R1881 - cell viability counter screen (AID 1259242); also: nearly all actives have a fitted effect of over 45% in size
Method in brief: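 R1881 at 0.5 nM final stimulated MDA-kb2 cells during 16 hr compound treatment at 37C. Cytotoxicity read: CellTiter-Fluor fluorescence after 30 min.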

[3] = biological target: Androgen receptor (Homo sapiens) (UniProt P10275); test: qHTS assay to identify small molecule antagonists of the androgen receptor (AR) signaling pathway using the MDA cell line in the presence of 0.5 nM R1881 (AID 1259243); also: nearly all actives have a fitted effect of over 50% in size
Method in brief: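 We exposed MDA-kb2 cells to compounds under 0.5 nM R1881 stimulation for 16 hr at 37C and quantified MMTV-driven luciferase by luminescence.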

[4] = qHTS assay to identify small molecule HDAC inhibitors (AID 1259364); also: potency is read from the fitted curve at half-maximal effect;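 also: wild-type HCT-116 cells with endogenous class I/II HDAC activity; nearly all actives have a fitted effect of over 45% in size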
Method in brief: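 Relative class I and II HDAC activity is taken from the luminogenic signal in HCT-116 cells, with compound exposure 2 hr and reagent development 30 min at room temperature.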

[5] = qHTS assay to identify small molecule HDAC inhibitors - cell viability counter screen (AID 1259365); also: series mostly up to about 92 µM; nearly all actives have a fitted effect of over 50% in size
Method in brief: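 Viability readout: CellTiter-Glo luminescence. Wild-type HCT-116 cells, 2hr compound treatment following overnight attachment at 37 C.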

[6] = qHTS assay to identify small molecule agonists of the sonic hedgehog signaling (Shh) pathway - cell viability counter screen (AID 1259366); also: nearly all actives have a fitted effect of over 50% in size
Method in brief: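 Viability measured fluorometrically (CellTiter-Fluor, 1hr, 37C) in 3T3 Gli1-Luc reporter cells after 23hr compound exposure within a 24hr incubation at 37C/5% CO2.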

[7] = qHTS assay to identify small molecule antagonists of the sonic hedgehog signaling (Shh) pathway - cell viability counter screen (AID 1259367); also: nearly all actives have a fitted effect of over 55% in size
Method in brief: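 After a 4 hr settling period, 3T3 Gli1-Luc cells were treated with DMSO-dissolved chemicals and conditioned medium, kept 24 hr at 37C in 5% CO2, and assayed for viability by CellTiter-Fluor fluorescence following 1 hr reagent incubation.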

[8] = qHTS assay to identify small molecule agonists of the sonic hedgehog signaling (Shh) pathway (AID 1259368; calls by dose curve;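 also: NIH/3T3-derived 3T3Gli1-Luc cells carrying a stable Gli1-driven firefly luciferase reporter; series mostly up to about 92 µM; nearly all actives have a fitted effect of over 15% in size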)
Method in brief: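 Mouse fibroblast (NIH/3T3) reporter cells with stably integrated Gli1-Luc were treated 24 hr with compound; firefly luciferase luminescence served as the read-out.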

[9] = qHTS assay to identify small molecule antagonists of the sonic hedgehog signaling (Shh) pathway (AID 1259369; calls by dose curve; also: nearly all actives have a fitted effect of over 45% in size; also: potency is read from the fitted curve at half-maximal effect)
Method in brief: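 Conditioned medium drives Shh signalling in 3T3Gli1-Luc cells; compounds in DMSO co-applied, 24hr at 37 C, then luciferase luminescence.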

[10] = biological target: Estrogen receptor beta (Homo sapiens) (UniProt Q92731); test: qHTS assay to identify small molecule agonists of the estrogen receptor beta (ER-beta) signaling pathway (AID 1259377; active = well fitted activation curve with a large enough effect in the signal ratio in the repeat runs, not every such curve was filed as active; the % refers to the signal ratio)
Method in brief: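 A UAS-controlled beta-lactamase reporter in ER-beta-UAS-bla HEK293T cells reports receptor activation. Compounds act for 16 hr at 37C in 2% charcoal-stripped serum, and a FRET substrate is read by fluorescence after 2 hours.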

[11] = biological target: Estrogen receptor beta (Homo sapiens) (UniProt Q92731); test: qHTS assay to identify small molecule antagonists of the estrogen receptor beta (ER-beta) signaling pathway (AID 1259378; active = well fitted inhibition curve with a large enough effect in the signal ratio in the repeat runs, not every such curve was filed as active; the % refers to the signal ratio)
Method in brief: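 ER-beta-UAS-bla HEK293T (GripTite) cells in 2% charcoal-stripped FBS medium were preincubated 6 hr at 37C, dosed with compound, then stimulated with 1 nM E2 (final) for 16 hr; beta-lactamase reporter read by B/G FRET fluorescence after 2 hr substrate loading.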

[12] = qHTS assay to identify small molecule agonists of the androgen receptor (AR) signaling pathway in the presence of an antagonist - cell viability counter screen (AID 1259379);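 also: MDA-kb2 human breast cancer cells carrying an MMTV luciferase reporter; series mostly up to about 92 µM; nearly all actives have a fitted effect of over 25% in size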
Method in brief: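 A CellTiter-Fluor read-out measured viability of MDA-kb2 reporter cells (MMTV promoter with AR and GR response elements). Treatment: nilutamide 3.0uM final with compounds at 15 concentrations, 16 hr, 37C, 0% CO2.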

[13] = qHTS assay to identify small molecule agonists of the estrogen receptor beta (ER-beta) signaling pathway - cell viability counter screen (AID 1259380); also: nearly all actives have a fitted effect of over 30% in size; also: potency is read from the fitted curve at half-maximal effect
Method in brief: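 Cells used were ER-beta-UAS-bla HEK293T in medium with 2% charcoal-stripped FBS. They were treated for 16 hr at 37C. Viability came from CellTiter-Glo luminescence.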

[14] = biological target: Androgen receptor (Homo sapiens) (UniProt P10275); test: qHTS assay to identify small molecule agonists of the androgen receptor (AR) signaling pathway in the presence of an antagonist (AID 1259381; calls by dose curve; also: nearly all actives have a fitted effect of over 15% in size; also: potency is read from the fitted curve at half-maximal effect)
Method in brief: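 Using human MDA-kb2 cells with an MMTV promoter–luciferase construct (AR and GR response elements), agonist activity is scored under 3.0uM nilutamide (final) co-treatment; 16hr incubation, 37C, luminescence readout via ONE-Glo.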

[15] = qHTS assay to identify small molecule antagonists of the estrogen receptor beta (ER-beta) signaling pathway - cell viability counter screen (AID 1259382); also: series mostly up to about 92 µM; nearly all actives have a fitted effect of over 55% in size
Method in brief: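 Agonist-stimulated (1nM E2) ER-beta-UAS-bla HEK293T cells are incubated with library compounds for 16 hr at 37C. Cell viability is then assessed in the reporter-assay wells by adding CellTiter-Glo and reading luminescence after 30 min.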

[16] = qHTS assay to identify small molecule agonists or antagonists of the thyroid stimulating hormone receptor (TSHR) signaling pathway - wild type cell line counter screen (AID 1259384; calls by dose curve)
Method in brief: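 Wild-type HEK293 cells were plated 18 h at 37 C/5% CO2, pin-dosed with compound plus Ro20-1724 medium, held 30 min at room temperature, then given cAMP-d2 and anti-cAMP-cryptate; fluorescence was read after 1 h. Fifteen concentrations, triplicate.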

[17] = biological target: Thyrotropin receptor (Homo sapiens) (UniProt P16473); test: qHTS assay to identify small molecule antagonists of the thyroid stimulating hormone receptor (TSHR) signaling pathway (AID 1259385; calls by dose curve; also: nearly all actives have a fitted effect of over 20% in size)
Method in brief: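 TSHR-HEK293 cells were plated and held 18 h at 37C/5% CO2, then given compound plus Ro20-1724 and stimulated with TSH at 1.5 ng/mL final. After 30 min at room temperature, cAMP was detected with cAMP-d2/anti-cAMP-cryptate (1 h) by fluorescence.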

[18] = biological target: Estrogen receptor (Homo sapiens) (UniProt P03372); test: qHTS assay to identify small molecule antagonists of the estrogen receptor alpha (ER-alpha) signaling pathway using the BG1 cell line in the presence of 0.1 nM 17-beta-estradiol (AID 1259244); also: nearly all actives have a fitted effect of over 50% in size
Method in brief: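 VM7Luc4E2; 4xERE-luciferase; 0.1 nM E2 final; 22 h co-incubation, 37C; ONE-Glo luminescence after 30 min at room temperature.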

[19] = biological target: Estrogen receptor (Homo sapiens) (UniProt P03372); test: qHTS assay to identify small molecule agonists of the estrogen receptor alpha (ER-alpha) signaling pathway in the presence of an antagonist (AID 1259383; calls by dose curve; also: nearly all actives have a fitted effect of over 15% in size; also: potency is read from the fitted curve at half-maximal effect; as to activation: top concentration of the series differs between compounds)
Method in brief: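 Using VM7Luc4E2 cells seeded 24hr before treatment, antagonist ICI-182,780 (10.0nM final) was added, followed by compounds at 15 concentrations. Plates incubated 22hr; ONE-Glo luminescence quantified reporter activity.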

[20] = qHTS assay to identify small molecule phospholipidosis (PLD) inducers (AID 1259344; active = well fitted curve in the direction sought with a large enough effect; an effect the other way counts as inactive or inconclusive)
Method in brief: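 HepG2 cells grown on collagen I take up LipidTOX Red while exposed to compound for 24 h; after fixation they are imaged at 20x and pit metrics are extracted.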

Thyrotropin receptor (Homo sapiens), sequence (P16473 whole entry, looked up): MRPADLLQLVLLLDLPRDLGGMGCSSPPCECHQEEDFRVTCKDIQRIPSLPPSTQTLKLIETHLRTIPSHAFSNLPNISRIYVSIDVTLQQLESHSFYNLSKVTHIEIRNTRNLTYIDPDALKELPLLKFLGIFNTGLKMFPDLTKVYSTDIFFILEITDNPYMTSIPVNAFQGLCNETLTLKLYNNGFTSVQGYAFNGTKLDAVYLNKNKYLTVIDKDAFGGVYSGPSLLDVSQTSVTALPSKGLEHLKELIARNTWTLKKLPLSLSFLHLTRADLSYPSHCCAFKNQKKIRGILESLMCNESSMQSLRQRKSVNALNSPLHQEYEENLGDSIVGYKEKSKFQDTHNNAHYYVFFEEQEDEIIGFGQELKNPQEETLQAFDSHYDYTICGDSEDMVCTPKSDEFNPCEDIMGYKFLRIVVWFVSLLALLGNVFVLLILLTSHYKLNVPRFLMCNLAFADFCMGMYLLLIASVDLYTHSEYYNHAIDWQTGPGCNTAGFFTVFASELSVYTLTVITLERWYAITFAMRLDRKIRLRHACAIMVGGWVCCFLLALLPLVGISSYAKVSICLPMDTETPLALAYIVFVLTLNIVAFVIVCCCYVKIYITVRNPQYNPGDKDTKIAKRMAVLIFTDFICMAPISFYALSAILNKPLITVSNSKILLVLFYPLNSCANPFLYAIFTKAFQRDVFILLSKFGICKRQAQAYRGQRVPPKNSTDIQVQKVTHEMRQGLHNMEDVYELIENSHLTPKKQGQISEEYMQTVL
Androgen receptor (Homo sapiens), sequence (P10275 whole entry, looked up): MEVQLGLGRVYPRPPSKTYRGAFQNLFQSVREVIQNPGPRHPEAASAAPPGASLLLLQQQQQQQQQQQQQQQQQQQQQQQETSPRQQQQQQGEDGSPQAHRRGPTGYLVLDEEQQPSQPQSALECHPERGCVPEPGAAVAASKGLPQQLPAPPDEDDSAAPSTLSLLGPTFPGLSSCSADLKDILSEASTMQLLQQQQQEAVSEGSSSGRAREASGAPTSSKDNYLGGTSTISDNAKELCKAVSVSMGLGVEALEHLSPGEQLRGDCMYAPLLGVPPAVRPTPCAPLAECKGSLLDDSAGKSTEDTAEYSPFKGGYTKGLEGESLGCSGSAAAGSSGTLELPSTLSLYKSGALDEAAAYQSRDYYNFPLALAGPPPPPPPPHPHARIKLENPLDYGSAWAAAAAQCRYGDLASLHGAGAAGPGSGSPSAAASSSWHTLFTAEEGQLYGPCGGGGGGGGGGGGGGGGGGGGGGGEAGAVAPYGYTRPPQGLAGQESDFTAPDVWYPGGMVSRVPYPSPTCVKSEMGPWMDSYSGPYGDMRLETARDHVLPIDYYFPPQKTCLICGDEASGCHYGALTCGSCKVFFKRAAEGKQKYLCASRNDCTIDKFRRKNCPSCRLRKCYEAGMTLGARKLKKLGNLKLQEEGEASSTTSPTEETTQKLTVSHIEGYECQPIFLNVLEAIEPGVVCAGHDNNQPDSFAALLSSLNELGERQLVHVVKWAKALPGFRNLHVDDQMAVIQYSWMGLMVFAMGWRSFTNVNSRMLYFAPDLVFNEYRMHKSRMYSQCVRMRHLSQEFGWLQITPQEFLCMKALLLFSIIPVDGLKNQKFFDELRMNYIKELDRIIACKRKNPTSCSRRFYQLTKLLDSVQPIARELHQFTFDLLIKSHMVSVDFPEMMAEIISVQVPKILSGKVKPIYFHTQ
Estrogen receptor (Homo sapiens), sequence (P03372 whole entry, looked up): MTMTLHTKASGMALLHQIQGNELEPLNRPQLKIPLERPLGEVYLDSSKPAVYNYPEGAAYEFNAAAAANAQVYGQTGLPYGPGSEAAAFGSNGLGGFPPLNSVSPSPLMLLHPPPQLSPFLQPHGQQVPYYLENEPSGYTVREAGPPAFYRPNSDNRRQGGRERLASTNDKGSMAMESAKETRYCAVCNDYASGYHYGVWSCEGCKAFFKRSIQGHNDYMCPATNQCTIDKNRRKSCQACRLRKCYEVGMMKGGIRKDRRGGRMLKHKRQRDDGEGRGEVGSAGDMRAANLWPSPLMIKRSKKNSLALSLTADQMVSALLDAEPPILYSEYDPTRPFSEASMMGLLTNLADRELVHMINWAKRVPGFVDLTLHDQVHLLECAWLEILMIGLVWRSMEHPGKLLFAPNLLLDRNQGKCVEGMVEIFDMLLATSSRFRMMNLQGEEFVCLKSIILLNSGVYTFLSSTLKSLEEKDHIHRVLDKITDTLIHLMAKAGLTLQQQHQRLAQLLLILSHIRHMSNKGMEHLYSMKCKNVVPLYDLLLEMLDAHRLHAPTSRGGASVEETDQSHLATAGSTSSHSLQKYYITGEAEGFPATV
Estrogen receptor beta (Homo sapiens), sequence (Q92731 whole entry, looked up): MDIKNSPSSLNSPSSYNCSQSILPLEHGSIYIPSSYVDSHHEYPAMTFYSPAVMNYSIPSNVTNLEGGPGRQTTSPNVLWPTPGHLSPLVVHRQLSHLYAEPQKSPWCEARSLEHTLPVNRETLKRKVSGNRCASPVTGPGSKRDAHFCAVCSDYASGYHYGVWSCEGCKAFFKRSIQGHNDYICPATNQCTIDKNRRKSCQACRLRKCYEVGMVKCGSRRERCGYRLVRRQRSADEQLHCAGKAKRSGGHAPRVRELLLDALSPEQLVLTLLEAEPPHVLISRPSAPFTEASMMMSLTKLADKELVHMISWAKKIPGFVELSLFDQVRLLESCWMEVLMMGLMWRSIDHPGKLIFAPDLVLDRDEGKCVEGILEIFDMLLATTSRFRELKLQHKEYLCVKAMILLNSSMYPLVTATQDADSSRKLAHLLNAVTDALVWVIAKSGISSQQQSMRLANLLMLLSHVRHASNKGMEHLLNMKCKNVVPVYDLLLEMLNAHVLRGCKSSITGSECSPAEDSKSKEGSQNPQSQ

SMILES	outcome [1]	outcome [2]	Potency [3]	Potency [4]	outcome [5]	Potency [6]	Potency [7]	outcome [8]	Potency [9]	outcome [10]	Potency [11]	Potency [12]	Potency [13]	Potency [14]	Potency [15]	Potency [16]	Potency [17]	Potency [18]	Potency [19]	outcome [20]
CNC(=O)Oc1c(C(C)(C)C)cc(C)cc1C(C)(C)C	inactive	inactive	inactive	inactive	inactive	inactive	inactive	inactive	inactive	inactive	inactive	inactive	inactive	inactive	inactive	inactive	inactive	–	–	–
CCOP(=S)(OCC)Oc1ncn(-c2ccccc2)n1	inactive	inactive	inactive	inactive	inactive	inactive	inactive	inactive	inactive	inactive	inactive	inactive	–	inactive	inactive	–	inactive	inactive	inactive	–
CC(Cl)(Cl)[N+](=O)[O-]	inactive	inactive	inactive	inactive	inactive	inactive	inactive	inactive	inactive	–	inactive	inactive	–	inactive	inactive	–	inactive	inactive	inactive	–
c1ccc(N2CCNCC2)cc1	inactive	inactive	inactive	inactive	inactive	inactive	inactive	inactive	inactive	–	inactive	inactive	inactive	inactive	inactive	–	inactive	–	–	–
C#C[C@]1(O)C=C[C@H]2[C@@H]3CCC4=CC(=O)CC[C@@H]4[C@H]3CC[C@@]21CC	inactive	inactive	inactive	inactive	inactive	inactive	inactive	inactive	15 µM (active)	–	–	inactive	–	0.133 µM (active)	inactive	–	inactive	inactive	3.35 µM (active)	inactive
O=C(Nc1ccccc1)c1ccccc1I	inactive	inactive	inactive	–	inactive	inactive	–	inactive	–	–	–	inactive	–	inactive	inactive	inactive	inactive	inactive	inactive	–
N#CC(Cl)(Cl)Cl	inactive	inactive	inactive	inactive	inactive	inactive	inactive	inactive	inactive	inactive	inactive	inactive	inactive	inactive	inactive	–	–	inactive	inactive	–
C[C@]12CC[C@H]3[C@@H](CCC4=CC(=O)CC[C@@]43C)[C@@H]1CC[C@@H]2C(=O)O	inactive	inactive	inactive	inactive	inactive	inactive	inactive	inactive	inactive	–	–	inactive	inactive	inactive	inactive	inactive	inactive	inactive	inactive	–
Nc1ccccc1Cl	inactive	inactive	inactive	inactive	inactive	inactive	inactive	–	inactive	inactive	inactive	inactive	inactive	inactive	inactive	inactive	inactive	inactive	inactive	–
CC(C(=O)c1ccccc1)N(C)C (centres undefined)	inactive	inactive	inactive	inactive	inactive	inactive	inactive	–	–	–	inactive	inactive	–	inactive	inactive	inactive	inactive	inactive	inactive	–
COC(=O)C(c1ccccc1)C1CCCCN1 (centres undefined)	inactive	inactive	inactive	inactive	inactive	inactive	–	inactive	inactive	–	inactive	inactive	–	inactive	inactive	inactive	inactive	inactive	inactive	inactive
COP(N)(=S)Oc1ccccc1C(=O)OC(C)C (centres undefined)	inactive	inactive	inactive	inactive	inactive	inactive	inactive	inactive	inactive	–	–	inactive	–	inactive	inactive	inactive	inactive	inactive	inactive	–
CC(Oc1ccc(Oc2ncc(C(F)(F)F)cc2Cl)cc1)C(=O)O (centres undefined)	inactive	inactive	inactive	inactive	inactive	inactive	inactive	inactive	–	–	–	inactive	17.2 µM (active)	inactive	–	inactive	inactive	inactive	inactive	–
CNC(=O)N(C)c1nc2ccccc2s1	inactive	inactive	inactive	0.545 µM (active)	inactive	inactive	inactive	inactive	inactive	–	–	inactive	–	–	inactive	–	inactive	–	–	–
CCOC(=O)C(c1c(O)c2ccccc2oc1=O)c1c(O)c2ccccc2oc1=O	inactive	inactive	inactive	inactive	inactive	–	–	inactive	–	inactive	–	inactive	–	inactive	–	inactive	–	inactive	inactive	–
CCN(CC)C(C)C(=O)c1ccccc1 (centres undefined)	inactive	inactive	inactive	inactive	inactive	inactive	inactive	–	inactive	–	–	inactive	–	inactive	inactive	inactive	inactive	inactive	inactive	inactive
O=C1OC(CCN2CCCCC2)OC1(c1ccccc1)c1ccccc1 (centres undefined)	inactive	inactive	inactive	inactive	inactive	–	–	–	–	inactive	inactive	inactive	inactive	inactive	inactive	inactive	inactive	inactive	inactive	–
